Results: publication PMC5540273 (PLoS ONE, 2017)

How the values were obtained:
Conditions in all cases: concentration: 1 μM, replicates: in singlicate; n = 1
LCK = tested on: LCK
LIMK1 = tested on: LIMK1
LIMK2 = tested on: LIMK2
LKB1 = tested on: T1, LKB1
T1 construct: gene STK11

LOK = tested on: T2, LOK
T2 construct: gene STK10

LRRK2 = tested on: LRRK2
LTK = tested on: LTK
LYN = tested on: LYN
LZK = tested on: T3, LZK
T3 construct: gene MAP3K13

MAK = tested on: MAK
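Further: KINOMEscan kinase panel screen.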

SMILES	%Inh (LCK)	%Inh (LIMK1)	%Inh (LIMK2)	%Inh (LKB1)	%Inh (LOK)	%Inh (LRRK2)	%Inh (LTK)	%Inh (LYN)	%Inh (LZK)	%Inh (MAK)
CCS(=O)(=O)c1ccc(OC)c(Nc2nccc(-c3c(-c4cccc(NC(=O)c5c(F)cccc5F)c4)nn4ncccc34)n2)c1 [GSK326180]	56%	23%	3%	0%	92.1%	0%	19%	30%	0%	15%
CCn1c(-c2nonc2N)nc2c(C#CC(C)(C)O)nc(OC[C@H](N)c3ccccc3)cc21 [GSK943949]	1%	11%	6%	31%	1%	14%	0%	1%	0%	0%
O=C(Nc1ccccc1F)NC1CCN(c2ccnc(Nc3ccc(F)cc3)n2)CC1 [GSK1379800]	5%	0%	28%	0%	0%	0%	0%	0%	21%	23%
Cn1cc(-c2ccc3c(c2)CCN3C(=O)Cc2cccc(F)c2)c2c(N)ncnc21 [GSK2603358]	46%	0%	0%	0%	91.9%	0%	33%	0%	37%	27%
FC(F)(F)c1ccc(/C=C/c2cncnc2Nc2ccc3[nH]c(Cc4ccccc4)nc3c2)cc1 [GW709199]	9%	0%	0%	0%	13%	0%	0%	1%	0%	18%
CCn1c(-c2nonc2N)nc2c(C#CC(C)(C)O)ncc(OCCCCN)c21.O=C(O)C(F)(F)F.O=C(O)C(F)(F)F [GSK507274]	0%	0%	0%	0%	0%	45%	0%	0%	0%	88%
Cc1ccc(S(=O)(=O)Nc2ccc(Nc3nccc(Nc4cccc5[nH]ncc45)n3)cc2)cc1 [GSK581271]	39%	13%	0%	0%	0%	23%	10%	0%	0%	12%
CN(C)Cc1ccc(-c2ccc3c(Nc4ccc(Oc5ccccn5)cc4)ccnc3c2)o1 [GW567148]	92.9%	0%	0%	0%	52%	48%	0%	17%	27%	13%
O=C(O)C(F)(F)F.O=C(O)C(F)(F)F.O=c1[nH]ccc2nc(N[C@@H]3CCCNC3)nc(Nc3ccc(S(=O)(=O)N4CCOCC4)cc3)c12 [GSK2177277]	78%	0%	0%	92.1%	78%	88%	79%	73%	59%	0%
O=C(Nc1cccc(-c2nn3ccccc3c2-c2ccnc(Nc3cccc(C(F)(F)F)c3)n2)c1)c1c(F)cccc1F [GSK292658]	95.2%	0%	5%	0%	80%	1%	3%	72%	0%	25%
CC(C)(C)c1ccc2nccc(Nc3cccc(O)c3)c2c1 [GW856795]	85%	0%	1%	29%	0%	36%	18%	22%	0%	40%
COc1ccc(Nc2nccc(N3CCC(NC(=O)Nc4cccc(OC)c4)C3)n2)cc1 (stereo not shown) [GSK1379742]	13%	4%	0%	0%	0%	14%	0%	0%	0%	17%
Clc1ccc(-c2nn3ncccc3c2-c2ccnc(Nc3ccc4c(c3)OCCO4)n2)cc1 [GW829116]	83%	0%	0%	0%	71%	0%	19%	27%	0%	0%
COc1cccc(C(=O)Nc2cccc(Oc3ccc4nc(NC(=O)C5CC5)cn4n3)c2)c1	99.2%	19%	23%	0%	96.2%	3%	27%	92.9%	0%	0%
Nc1ncc(-c2ccc3nccc(-c4ccncc4)c3c2)cc1S(=O)(=O)N1CCOCC1 [GSK1627798]	20%	0%	0%	0%	0%	0%	0%	0%	0%	22%
COc1cccc(NC(=O)NC2CCN(c3ccnc(Nc4cc(OC)c(OC)c(OC)c4)n3)C2)c1 (stereo not shown) [GSK1379763]	14%	21%	34%	2%	43%	0%	62%	0%	25%	23%
O=C(Nc1n[nH]c2cc(-c3ccoc3)ccc12)C1CC1 [SB-738481]	0%	14%	22%	0%	0%	0%	13%	11%	0%	3%
Cc1ccc(C(=O)N2CC[C@@H](O)C2)cc1-n1c(C)cc(OCc2ccc(F)cc2F)c(Br)c1=O	99.4%	0%	0%	36%	0%	0%	0%	74%	0%	0%
COc1ccc(Nc2nccc(NCCNC(=O)c3cc4ccccc4s3)n2)cc1 [GSK1379896]	19%	0%	0%	1%	0%	0%	0%	0%	0%	27%

SMILES	%Inh (LCK)	%Inh (LIMK1)	%Inh (LIMK2)	%Inh (LKB1)	%Inh (LOK)	%Inh (LRRK2)	%Inh (LTK)	%Inh (LYN)	%Inh (LZK)	%Inh (MAK)
Cc1cccc(NC(=O)Nc2ccc(Oc3ncnc4ccn(C)c34)cc2)c1	0%	7%	0%	42%	86%	0%	17%	7%	0%	0%
COc1cc(Nc2nccc(-c3c(-c4cccc(NC(=O)c5c(F)cccc5F)c4)nn4ncccc34)n2)cc(OC)c1OC [GSK327238]	99.8%	42%	8%	0%	99.3%	0%	61%	99.3%	0%	12%
CSc1cccc2c(-c3ccncn3)c(-c3ccc(F)cc3)nn12 [GW514786]	20%	11%	0%	0%	0%	34%	0%	0%	20%	0%
O=C(NC1CCN(c2ccnc(Nc3ccc(F)cc3)n2)C1)c1cc2ccccc2s1 (stereo not shown) [GSK1379716]	32%	0%	0%	19%	0%	0%	10%	0%	23%	38%
CN(C)S(=O)(=O)c1cc(-c2ccc3nccc(-c4cccc(S(N)(=O)=O)c4)c3c2)cnc1N [GSK1669921]	7%	86%	5%	0%	0%	27%	39%	0%	0%	19%
Cc1ccc(C)c(NC(=O)NC2CCN(c3ccnc(Nc4ccc(F)cc4)n3)C2)c1 (stereo not shown) [GSK1379720]	0%	9%	0%	2%	0%	0%	17%	4%	41%	6%
COc1cc(Nc2ncc3c(C)nc(-c4cc5ccccc5[nH]4)n3n2)cc(OC)c1OC [GW869516]	71%	0%	4%	0%	8%	0%	0%	26%	0%	0%
C[C@@H]1CC[C@@H](C(=O)Nc2ccccc2)CN1c1cc(-c2ccc3c(N)n[nH]c3c2)nc(N)n1 [GSK2286062]	2%	0%	3%	20%	0%	0%	0%	0%	0%	22%
c1ccc(-c2cnc3nccnn23)cc1 [AH20685]	11%	19%	0%	0%	0%	5%	0%	64%	0%	33%
O=C(Nc1n[nH]c2nc(-c3ccc(O)cc3)ccc12)C1CC1 [SB-710363]	24%	2%	0%	9%	27%	0%	58%	23%	0%	90.7%
CCCCc1nn2ncccc2c1-c1ccnc(Nc2ccc(N3CCN(C)CC3)cc2)n1 [GW684941]	99.1%	70%	97%	0%	60%	60%	0%	83%	28%	20%
CCc1ccc(-c2ccc3c(c2)-c2c(cnn2C)S(=O)(=O)N3C)cc1	0%	0%	0%	29%	16%	1%	3%	0%	14%	14%
COc1cccc(-c2ccc3c(NC(=O)C4CC4)n[nH]c3n2)c1 [SB-710903]	23%	14%	55%	0%	0%	0%	0%	1%	47%	24%
COC(=O)Nc1nc2ccc(Oc3ccc(NC(=O)Nc4cc(C(F)(F)F)ccc4F)cc3)cc2n1C.Cl [GW692089]	65%	0%	0%	53%	99.2%	1%	33%	28%	49%	0%
Cl.Cl.NCC(C(=O)Nc1cc(Br)c(-c2ccnc3[nH]ccc23)s1)c1ccccc1 (stereo not shown) [GSK1269851]	28%	27%	0%	78%	0%	20%	0%	0%	0%	1%
COc1cccc(C2=C(Nc3ccc(Cl)c(C(=O)O)c3)C(=O)NC2=O)c1 [SB-390769]	15%	13%	0%	0%	0%	0%	0%	8%	30%	100%
COc1cc(Nc2nccc(N3CCC(NC(=O)Nc4cccc(C(C)=O)c4)C3)n2)cc(OC)c1OC (stereo not shown) [GSK1379753]	15%	51%	43%	0%	20%	0%	100%	60%	0%	30%
CC(=O)N1CCN(c2ccc(Nc3nccc(-c4sc(C(C)C)nc4-c4cccc(NS(=O)(=O)c5cccc(Cl)c5)c4)n3)cn2)CC1 [GSK1660437]	98.6%	98.4%	100%	0%	96.8%	24%	23%	74%	29%	35%
